Reference: PubChem BioAssay AID1491 (National Center for Advancing Translational Sciences (NCATS), 2009)
Where “and” joins values, the source holds several entries; their conditions need not be identical. Equal entries are not always repeated. Records with an inconclusive call do not appear. Calls of active or inactive are those of the source. Calls come from the whole dose curve; as a rule, active = well fitted inhibition curve with a large enough effect in the main read-out, with a control signal flat; inconclusive = small, poorly fitted or top-dose-only effect, or a change in a side signal; inactive = flat fitted curve, though single readings scatter.

Each compound was assayed against Neuropeptide S receptor (Homo sapiens) (UniProt Q6W5P4) (assay: Confirmation Concentration-Response Assay for Antagonists of the Neuropeptide S Receptor: cAMP Signal Transduction). Conditions: CHO-NPSR cells, cAMP TR-FRET, antagonist mode; series mostly up to 22.3 µM; activity change, negative = inhibition: at the top concentration.
Sequence of Neuropeptide S receptor (Homo sapiens) (Q6W5P4 whole entry, looked up): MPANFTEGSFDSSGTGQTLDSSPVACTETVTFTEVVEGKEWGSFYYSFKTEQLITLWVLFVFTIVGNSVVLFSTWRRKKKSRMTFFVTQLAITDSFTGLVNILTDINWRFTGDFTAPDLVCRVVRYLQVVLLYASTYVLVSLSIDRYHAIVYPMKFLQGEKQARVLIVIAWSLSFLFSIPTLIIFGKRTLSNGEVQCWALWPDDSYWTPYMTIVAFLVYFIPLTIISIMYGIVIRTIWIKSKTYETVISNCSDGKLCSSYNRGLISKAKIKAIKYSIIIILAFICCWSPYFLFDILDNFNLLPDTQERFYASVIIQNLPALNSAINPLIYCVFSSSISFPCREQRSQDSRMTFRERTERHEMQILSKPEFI
Summary of the method: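 LANCE TR-FRET cAMP read-out: 665/620 nm emission ratio, with the 620 nm donor channel also reported, after 2 h RT detection. Stably transfected CHO-NPSR cells got compound titrations and 100 nM NPS in stimulation reagent for 60 min at 37C. IC50 came from Hill fits.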
Potency is the fitted concentration of half-maximal effect.
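Throughout, for activity change, negative = inhibition: 0% = DMSO with NPS and full inhibition = wells lacking NPS.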

Activity change, negative = inhibition, inactive:
COc1ccc(C(=O)N(Cc2ccco2)Cc2cccs2)c(O)c1 -4.04%
COc1ccc(N(CC(=O)Nc2cccc(SC)c2)S(C)(=O)=O)cc1Cl -14.4%
NC(=S)N/N=C/c1ncc(C(F)(F)F)cc1Cl -8.43%
CN(C)c1ccc(N2CN=C3SCC(=O)N3C2)cc1 20.4%
O=C(CSC1=NCCS1)Nc1ccnc2ccccc12 -13.8%
CC1(C)O[C@@H]2C[C@H]3[C@@H]4C[C@H](F)C5=CC(=O)CC[C@]5(C)[C@H]4[C@@H](O)C[C@]3(C)[C@]2(C(=O)CO)O1 -6.23%
c1ccc(CSC2=NNC(c3ccccn3)S2)cc1 (stereo unspecified) -10.1%
CC(=O)c1c(C(C)=O)c(C)n(NC(=O)c2cccnc2)c1C 0.909%
O=[N+]([O-])c1ccc(N=Nc2ccc(O)cc2O)cc1 0.533%
CCC(c1nnnn1C1CCCC1)N1CCN(c2ccccc2)CC1 (stereo unspecified) -5.45%
O=c1cc(CNCCCO)c2ccccc2[nH]1 0.391%
O=C(Nc1nccs1)C1CCCN1S(=O)(=O)c1ccc(Cl)cc1 (stereo unspecified) 1.4%
CCC(C)n1c(=O)c(C(=O)Nc2ccccc2S(N)(=O)=O)c(O)c2ccccc21 (stereo unspecified) -13.3% [at 47.8 µM]

Potency, active:
N#CC1=C(NC=NCc2ccccc2)Oc2ccc3ccccc3c2C1c1ccccc1 (stereo unspecified) 1.58 µM
COc1ccc(-c2cc(N)n(S(=O)(=O)c3c(F)c(F)c(F)c(F)c3F)n2)cc1OC 7.08 µM
CCOC(=O)CCC(=O)Nc1ncnc2c1C(c1ccccc1)c1c(ccc3ccccc13)O2 (stereo unspecified) 2 µM
O=C(/C=C/c1ccco1)NC(=S)Nc1nc(-c2ccc3ccccc3c2)cs1 3.98 µM
Nc1ncnc2c1C(c1ccccc1)c1c(ccc3ccccc13)O2 (stereo unspecified) 1 µM
O=C(c1ccccc1)N(C(=O)c1ccccc1)c1ncnc2c1C(c1ccccc1)c1c(ccc3ccccc13)O2 (stereo unspecified) 3.16 µM
COc1cccc(C2c3c(ncn(CCN4CCOCC4)c3=N)Oc3ccc4ccccc4c32)c1 (stereo unspecified) 2.51 µM and 10 µM
O=C(Nc1cc(=O)[nH]c2nc(-c3ccc(Cl)cc3)nn12)c1ccccc1 3.98 µM
